Bioassay records: PubChem BioAssay, National Center for Advancing Translational Sciences (NCATS)
PLK1 PBD block = PLK1 (human) polo-box domain binding inhibition. 360,000 tested, 2.8% active. Plk1 PBD binding of FITC phosphopeptide, fluorescence polarization. AID 720504. Potency, µM, usual class: inhibitors. P53350; note: series mostly up to about 57 µM; nearly all actives have a fitted effect of over 65% in size
TDP1 block = inhibitors of human tyrosyl-DNA phosphodiesterase TDP1; Q9NUW8; recombinant TDP1, AlphaScreen DNA substrate cleavage; Potency, µM (series often up to 130 µM), hits mostly inhibitors; 350,000 tested, 0.28% active; AID 485290; note: nearly all actives have a fitted effect of over 40% in size
Target sequence (Q9NUW8 whole entry, looked up): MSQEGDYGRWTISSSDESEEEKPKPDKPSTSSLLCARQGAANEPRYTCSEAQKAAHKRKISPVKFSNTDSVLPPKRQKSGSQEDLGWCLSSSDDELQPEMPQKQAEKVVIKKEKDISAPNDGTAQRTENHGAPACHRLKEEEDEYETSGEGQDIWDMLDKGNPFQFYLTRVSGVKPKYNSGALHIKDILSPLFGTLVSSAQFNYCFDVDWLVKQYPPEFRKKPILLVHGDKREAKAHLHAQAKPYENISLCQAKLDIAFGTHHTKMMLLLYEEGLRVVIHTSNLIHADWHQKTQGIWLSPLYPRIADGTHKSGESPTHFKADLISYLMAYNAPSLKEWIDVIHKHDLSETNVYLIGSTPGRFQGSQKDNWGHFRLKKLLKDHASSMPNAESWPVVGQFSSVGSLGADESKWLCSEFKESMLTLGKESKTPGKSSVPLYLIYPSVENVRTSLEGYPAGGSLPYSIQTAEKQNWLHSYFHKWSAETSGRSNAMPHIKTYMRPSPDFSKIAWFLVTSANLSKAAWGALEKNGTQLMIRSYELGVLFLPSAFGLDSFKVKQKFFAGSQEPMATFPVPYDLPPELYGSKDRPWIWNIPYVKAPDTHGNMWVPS
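AlphaScreen read-out: signal falls as enzyme removes the 3' tyrosine-FITC from a 5'-biotinylated DNA oligo (15 nM, 5 min, RT). Enzyme was E. coli-made recombinant Tdp1 at 1 nM, exposed to compound for 15 min beforehand; beads 10 ug/ml, 10 min.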
TDP1 cell CPT = DT40-hTDP1 cell growth loss with CPT; chicken DT40 Tdp1-/-;hTDP1 cells + 20 nM CPT, ATP luminescence, 48 h; Potency, µM (series often up to 46.2 µM), usual class: inhibitors; 420,000 tested, 12% active; AID 686979; note: nearly all actives have a fitted effect of over 55% in size
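Chicken DT40 Tdp1-/- cells stably complemented with human TDP1 were seeded at 400 cells/well in medium containing 20 nM camptothecin, exposed to pin-transferred compounds, and grown at 37 °C for at least 48 hr. Viability was read as ATP luminescence.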
DT40 TDP1 no CPT = qHTS for Inhibitors of human tyrosyl-DNA phosphodiesterase 1 (TDP1): qHTS in cells in absence of CPT; DT40 Tdp1-/- hTDP1 cells, no CPT, ATP luminescence, 48 h; Potency, µM (titrated, usually from 46.2 µM), actives largely listed as inhibitors; 420,000 tested, 15% active; note: nearly all actives have a fitted effect of over 55% in size
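Cells were dispensed at 400 per well, compounds added by pin tool, plates incubated ≥48 hr at 37 °C, then CellTiter-Glo added for 30 min at room temperature before luminescence reading. Line: DT40 Tdp1-/- complemented with hTDP1; camptothecin omitted.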
VDR inhibitor = vitamin D3 receptor (human) inhibition; VDR-SRC2-3 peptide fluorescence polarization, 2 h; 400,000 tested, 0.93% active; Potency, µM, hits mostly inhibitors
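Two reagent solutions held at 4 deg C in the dark were dispensed, compounds pinned at 23 nl, and the mixture incubated 2 h at room temperature. Read-out: fluorescence polarization of VDR–SRC2-3 peptide binding.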
KAT2A inh = blocks human GCN5L2 histone acetyltransferase | 390,000 tested, 0.21% active | GCN5L2 HAT assay, ThioGlo1 CoA-SH fluorescence | Potency, µM (doses to about 58.9 µM), most hits filed as inhibitors | Q92830
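ThioGlo1-coupled HAT assay: 20nM GCN5L2, 70uM acetyl-CoA, 75uM H3(1-25) peptide, pH 7.5. Fluorescence read at 340/540nm at start and after 20 min at room temperature.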
A number is an active result; [ ] = dose if it differs, or a comment. In the library only some 18% were active in any assay of this set; here they are far more common. Calls come from the whole dose curve; as a rule, active = well fitted curve in the direction sought with a large enough effect; inconclusive = small, poorly fitted or top-dose-only effect, or another doubt; inactive = no such curve, though single readings can be large; an effect the other way counts as inactive or inconclusive.

`NC(=NCCc1ccccc1)c1cccc([N+](=O)[O-])c1` gave PLK1 PBD block inactive, TDP1 cell CPT inactive, DT40 TDP1 no CPT inactive, VDR inhibitor inactive and KAT2A inh inactive.
CCOc1ccc(/C=C/c2nc(C#N)c(NCCCOC)o2)cc1 was read as PLK1 PBD block inactive, TDP1 block inactive, TDP1 cell CPT 2.31µM, DT40 TDP1 no CPT 1.46µM, VDR inhibitor inactive and KAT2A inh inactive.
For CCOc1cc(C(N)=O)cc(Br)c1OCc1ccccc1 the results were PLK1 PBD block inactive, TDP1 block inactive, TDP1 cell CPT inactive, DT40 TDP1 no CPT inactive, VDR inhibitor inactive and KAT2A inh inactive.
Screening COc1ccc(C[C@@H]2c3cc(OC)c(OC)cc3CC[N@+]2(C)CCC(=O)OCCCCCOC(=O)CC[N@@+]2(C)CCc3cc(OC)c(OC)cc3[C@H]2Cc2ccc(OC)c(OC)c2)cc1OC returned TDP1 block inactive[21 µM], VDR inhibitor inactive and KAT2A inh inactive.
Screening C/C=C/c1cnc2c(c1)C(=O)N([C@H](C)CO)C[C@H](C)[C@@H](CN(C)C(=O)CN1CCOCC1)O2 returned PLK1 PBD block inactive, TDP1 cell CPT inactive and DT40 TDP1 no CPT inactive.
`Cc1ccc(C)c(N2C(=O)c3cc(N4CCOCC4)c([N+](=O)[O-])cc3C2=O)c1` gave PLK1 PBD block inactive, TDP1 block inactive, TDP1 cell CPT inactive, DT40 TDP1 no CPT inactive, VDR inhibitor inactive and KAT2A inh inactive.
For Cc1nn(C)c(C)c1/C=C/C(=O)c1ccc(Cl)cc1Cl the results were PLK1 PBD block inactive, TDP1 block inactive, TDP1 cell CPT 8.2µM, DT40 TDP1 no CPT 13µM, VDR inhibitor inactive and KAT2A inh inactive.
`COc1ccc(OC)c(CCNC(=O)c2ccc3c(c2)N(Cc2ccc(F)cc2)CCS3)c1` gave PLK1 PBD block inactive, TDP1 block inactive, TDP1 cell CPT 21µM, DT40 TDP1 no CPT inconclusive, VDR inhibitor inactive and KAT2A inh inactive.
CC(=O)N1c2ccc(S(=O)(=O)NCCC(=O)NCc3ccc(N(C)C)cc3)cc2CC1C (configuration not stated) was read as PLK1 PBD block 11µM, TDP1 block inactive, TDP1 cell CPT inconclusive, DT40 TDP1 no CPT inconclusive, VDR inhibitor inconclusive and KAT2A inh inactive.
CCN(CC)S(=O)(=O)c1cc(NC(=O)COc2ccc(C#N)cc2OC)ccc1C was read as PLK1 PBD block inactive, TDP1 block inactive, TDP1 cell CPT 21µM, DT40 TDP1 no CPT 23µM, VDR inhibitor inactive and KAT2A inh inactive.
C=CCn1c(SCc2c(C)noc2C)nc2sc3c(c2c1=O)CCCC3 was read as PLK1 PBD block inactive, TDP1 block inactive, TDP1 cell CPT 18µM, DT40 TDP1 no CPT inconclusive, VDR inhibitor inactive and KAT2A inh inactive.
`COc1cc(C2CC(=O)Oc3cc(C)c(Br)c(C)c32)cc(OC)c1OC` (configuration not stated) gave PLK1 PBD block inactive, TDP1 block inactive, TDP1 cell CPT 21µM, DT40 TDP1 no CPT inconclusive, VDR inhibitor inactive and KAT2A inh inactive.
For Cc1ccc2nc(N3CCCCCC3)c(CN(CC3CCCO3)C(=O)c3cncs3)cc2c1 (configuration not stated) the results were TDP1 cell CPT inactive[9.04 µM] and DT40 TDP1 no CPT inactive.
`COC(=O)c1ccc(S(=O)(=O)N2Cc3ccccc3C2)cc1` gave PLK1 PBD block inactive, TDP1 block inactive, TDP1 cell CPT inactive, DT40 TDP1 no CPT inactive, VDR inhibitor inactive and KAT2A inh inactive.
O=C(Cn1cnc2ccccc2c1=O)c1cccs1 was read as PLK1 PBD block inactive, TDP1 block inactive, TDP1 cell CPT inactive, DT40 TDP1 no CPT inconclusive, VDR inhibitor inactive and KAT2A inh inactive.
Screening O=C(Nc1ccccc1Cl)c1ccc(C(=O)Nc2ccccc2Cl)cc1 returned PLK1 PBD block inactive, TDP1 cell CPT inactive, DT40 TDP1 no CPT inactive and VDR inhibitor inactive.
Cc1cccc(OCc2ccccc2)n1 was read as PLK1 PBD block inactive, TDP1 cell CPT inactive, DT40 TDP1 no CPT inactive and VDR inhibitor inactive.
`CCOC(=O)/C=C/c1ccc2c(c1)S(=O)(=O)N(Cc1ccc(OC)cc1)[C@H]2CC(=O)OCC` gave PLK1 PBD block inactive, TDP1 cell CPT 21µM, DT40 TDP1 no CPT 13µM and VDR inhibitor inactive.
For O=C(NS(=O)(=O)Nc1ccccc1)C1=C(N2CCCC2)COC1=O the results were PLK1 PBD block inactive, TDP1 block inactive, TDP1 cell CPT inactive, DT40 TDP1 no CPT inactive, VDR inhibitor inactive and KAT2A inh inactive.
`CCOC(=O)c1ccc(Nc2nc(C(=O)OCC)nc3ccccc23)cc1` gave PLK1 PBD block inactive, TDP1 block inactive, TDP1 cell CPT 5.8µM, DT40 TDP1 no CPT 2.59µM, VDR inhibitor inactive and KAT2A inh inactive.
For COc1cc(C=O)ccc1OCCOCCOc1ccc(Cl)cc1Cl the results were PLK1 PBD block inactive, TDP1 cell CPT inconclusive, DT40 TDP1 no CPT 15µM and VDR inhibitor inconclusive.
Cc1cccc(-n2ccnc2SCC(=O)Nc2nccs2)c1C was read as PLK1 PBD block 27µM, TDP1 block inactive, TDP1 cell CPT inconclusive, DT40 TDP1 no CPT 16µM, VDR inhibitor inactive and KAT2A inh inactive.
Cc1occc1C(=O)Nc1ccc(OCc2ccccc2)cc1 was read as PLK1 PBD block inactive, TDP1 block inactive, TDP1 cell CPT inactive, DT40 TDP1 no CPT 16.4µM, VDR inhibitor inactive and KAT2A inh inactive.
For O=C(OC1CCN(c2ncc(C(F)(F)F)cc2Cl)CC1)c1cccc(C(F)(F)F)c1 the results were PLK1 PBD block inactive, TDP1 block inactive, TDP1 cell CPT inactive, DT40 TDP1 no CPT inactive, VDR inhibitor inactive and KAT2A inh inactive.
C=CCN1C=C(C(C)=O)C(=O)CC1 was read as PLK1 PBD block inactive, TDP1 cell CPT inactive, DT40 TDP1 no CPT inactive and VDR inhibitor inactive.
CC(=O)c1sc(NC(=O)c2c(-c3ccccc3)c(-c3ccccc3)nn(C)c2=O)nc1C was read as TDP1 block inactive, TDP1 cell CPT 0.41µM, DT40 TDP1 no CPT 0.52µM, VDR inhibitor inactive and KAT2A inh inactive.
Screening Cc1cccc(NC(=O)CN2CCN(C(=O)CN3C(=O)NC4(CC(C)CC(C)(C)C4)C3=O)CC2)c1C (configuration not stated) returned PLK1 PBD block inactive, TDP1 cell CPT 21µM, DT40 TDP1 no CPT 4.1µM and VDR inhibitor inactive.
For CCCn1c(=O)c2sccc2n2c(CCCC(=O)N3CCN(c4cccc(C)c4C)CC3)nnc12 the results were TDP1 block inactive, TDP1 cell CPT 21µM, DT40 TDP1 no CPT 18µM, VDR inhibitor inactive and KAT2A inh inactive.
`CCOc1ccccc1NC(=O)c1ccc(F)c(S(=O)(=O)NCc2ccc3c(c2)OCO3)c1` gave TDP1 block inactive, TDP1 cell CPT inactive, DT40 TDP1 no CPT inconclusive, VDR inhibitor inactive and KAT2A inh inactive.
For CCOc1ccc(/C=C/c2nc3ccccc3n2S(=O)(=O)c2ccc(Br)cc2)cc1 the results were TDP1 block inactive, TDP1 cell CPT inconclusive, DT40 TDP1 no CPT inconclusive, VDR inhibitor inactive and KAT2A inh inactive.
Screening [O-][N+](=Cc1c(Cl)cccc1Cl)CC1(O)CCCCC1 returned PLK1 PBD block inactive, TDP1 cell CPT inactive and DT40 TDP1 no CPT inactive.
Screening CC(C)(C)OC(=O)N1CCC[C@H]1C(=O)N1CCC[C@H]1C(=O)NCc1ccc(F)cc1F returned PLK1 PBD block inactive, TDP1 cell CPT inactive and DT40 TDP1 no CPT inactive.
